# MRP1 act – activators of MRP-1 | hit rate 0.61% among 140,000 | H69AR cells + doxorubicin, viability rescue, CellTiter-Glo | viability increase, % at 10 µM;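 active means viability gain under doxorubicin at or above a set limit, the compound median plus 3 SD, cut at about 4.7% in these data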;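 further: MRP-1 overexpressing cells given doxorubicin 25 µM after compound pretreatment; 18-22 h compound pretreatment then 72 h with doxorubicin before readout; 0% = doxorubicin-only wells and 100% = vehicle-treated cells without doxorubicin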
# ERa coact pot – ER-alpha (human) coactivator binding potentiation | P03372 | TR-FRET ERalpha-LBD/SRC-Cy5 coactivator binding, 2 h; 100 = basal binding, no effect | coactivator binding (% of control), % at 25.6 µM | hit rate 1.3% among 86,000; in the data active means activity above about 200%;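 further: binding measured in presence of low estradiol as agonist stimulus; 0% = peptide alone without receptor and 100% = receptor with peptide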
# ERb SRC1 inh – blocks coactivator binding to human estrogen receptor beta; TR-FRET ER-beta LBD / SRC1-Cy5 peptide binding; receptor agonist-loaded with 1 µM estradiol; hit rate 1.3% among 86,000; AID 633; inhibition, % at 25.6 µM; Q92731;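 active means compounds whose percent inhibition of the receptor-coactivator binding signal exceeds about 50% in the single-dose screen, limit read from the data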;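 further: 0% = receptor plus peptide wells without compound and 100% = peptide-only wells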
# Target sequence (Q92731 whole entry, looked up, the tested form may be a part): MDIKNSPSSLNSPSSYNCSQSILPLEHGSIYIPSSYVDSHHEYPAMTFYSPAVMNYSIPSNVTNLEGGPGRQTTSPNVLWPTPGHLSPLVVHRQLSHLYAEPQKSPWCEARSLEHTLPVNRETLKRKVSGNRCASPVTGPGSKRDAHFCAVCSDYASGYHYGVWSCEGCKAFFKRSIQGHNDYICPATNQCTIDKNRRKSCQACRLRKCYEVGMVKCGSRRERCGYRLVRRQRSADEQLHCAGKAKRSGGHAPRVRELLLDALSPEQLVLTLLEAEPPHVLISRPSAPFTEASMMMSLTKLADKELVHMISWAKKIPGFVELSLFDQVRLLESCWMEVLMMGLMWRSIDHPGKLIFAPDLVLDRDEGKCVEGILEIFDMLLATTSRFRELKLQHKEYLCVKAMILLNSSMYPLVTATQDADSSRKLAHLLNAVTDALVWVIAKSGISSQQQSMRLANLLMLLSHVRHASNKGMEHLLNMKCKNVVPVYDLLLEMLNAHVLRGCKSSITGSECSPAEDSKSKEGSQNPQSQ
# ERa coact inh – ER-alpha (human) coactivator binding inhibition; P03372; TR-FRET ER-alpha LBD / SRC-1 peptide, estradiol-bound; inhibition, % at 25.6 µM; hit rate 1.7% among 86,000; in the data active means inhibition above about 50%;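 further: 0% = receptor plus peptide control and 100% = peptide only without receptor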
# Smad3 inh – inhibitors of human Smad3 transcription factor binding; P84022; TR-FRET Smad3/Dy647-FoxH1 peptide binding, europium anti-His; inhibition, % at 25 µM; hit rate 0.29% among 88,000;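 active means compounds that reduce the energy-transfer binding signal between the protein and its labelled peptide by more than half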;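 further: 0% = Smad3 plus labelled peptide maximal FRET and 100% = peptide-only background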
# MRP resist rev – compounds reversing MRP-mediated drug resistance; differential viability (reversal), % at 10 µM; hit rate 0.04% among 85,000; H69AR cells + 2 uM doxorubicin, CellTiter-Glo, 72 h; AID 602;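 active means viability drop by adding the cancer drug above about 55%, with treated viability meeting a 40% cutoff, limit read from the data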;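 further: viability without doxorubicin minus viability with 2 µM doxorubicin for each compound; larger differential means the compound sensitizes cells more to doxorubicin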
# Numbers without * were called inactive; nt = not tested or not shown; [ ] = another dose, or the depositor's remark. In the library only some 2.9% were active in any assay of this set; here they are far more common.
SMILES,MRP1 act,ERa coact pot,ERb SRC1 inh,ERa coact inh,Smad3 inh,MRP resist rev
COc1ccc(-c2noc(-c3ccc(Br)o3)n2)cc1OC,0,387*[fluorescence artefact?],-1,-2,-27,-18
CCN(CC(=O)NCc1ccccn1)S(=O)(=O)c1ccc(Cl)cc1,-1,94,-4,2,-1,4
CCN1CCc2c(C#N)c(NCc3ccccc3)nc(N(CC)CC)c2C1,-4,675*[fluorescence artefact?],0,5,-5,2
CCOc1ccc2nc(COC(=O)c3ccco3)c(C(C)=O)[n+]([O-])c2c1,-3,66,22,17,10,-8
Cc1nn(Cc2ccccc2)c(C)c1NC(=O)c1noc2c1CCc1ccccc1-2,6.5*,122,-5,-10,0,18
O=C(O)CCCc1ccc2ccc3ccccc3c2c1,nt,nt,nt,nt,-4,nt
N#Cc1c(N)n(CCOC(=O)c2cccc(Br)c2)c2nc3ccccc3nc12,5.7*,103,26,24,-11,6
CC1(C)CCCC2=C1CC1C(=O)N(O)C(=O)C1C2 (centres undefined),-2,119,89*,0,-6,8
CCn1c(SCC(=O)Nc2ccc(NC(=O)c3ccco3)c(OC)c2)nc2ccccc2c1=O,0,154,43,65*,-17,-11
Cc1cc(C)c(Cn2c(=O)n(CCCC(=O)NCc3ccco3)c(=O)c3sccc32)c(C)c1,-1,117,19,53*[fluorescence artefact?],-29,9
COc1ccccc1-c1nnc2sc(-c3cnccn3)nn12,-2,59,65*,52*[fluorescence artefact?],9,10
CCc1nn(-c2cc(Cl)ccc2OC)c2c1C(=O)CCC2,-5,116,1,-6,6,-51
CC(C)CNC(=O)c1cccc(NC(=O)c2ccc(NC(=O)c3ccco3)cc2)c1,-3,230*[fluorescence artefact?],21,38,-20,-19
COc1ccc(OCC(=O)Nc2cc(-c3nn4c(C)nnc4s3)ccc2C)cc1,-1,276*[fluorescence artefact?],12,20,-213,5
Cn1cc(CNC(=O)/C=C/c2ccc(Cl)cc2)cn1,-1,nt,nt,nt,nt,nt
O=C(O)c1ccc(NS(=O)(=O)Cc2ccccc2)cc1,nt,nt,nt,nt,-2,nt
C[C@H]1C[C@@H]2[C@@H]3CCC4=CC(=O)C=C[C@@]4(C)[C@@]3(F)[C@H](O)C[C@@]2(C)[C@]1(O)C(=O)COP(=O)(O)O,nt,nt,nt,nt,8,nt
COCCn1c(SCC(=O)Nc2ccc(NC(=O)c3ccco3)c(OC)c2)nc2ccccc2c1=O,1,160,25,29,-10,-1
COCCNS(=O)(=O)c1ccc2c(c1)C(=O)c1cc(S(=O)(=O)NCCOC)ccc1-2,-1,78,55*[fluorescence artefact?],-1,-10,9
N#CCCSC(=S)[C@@H]1CCCC1=N,nt,nt,nt,nt,1,nt
Cc1ccc(-c2c3c(nc4sc(C(N)=O)c(N)c24)CCC3)cc1,-3,75,-11,5,2,-11
O=C(CSc1nc(Nc2ccccc2)nc(N2CCOCC2)n1)N1CCc2ccccc21,-2,209*,4,19,2,nt
Nc1c(C(=O)NCCN2CCOCC2)c2nc3ccccc3nc2n1-c1ccccc1,-2,109,-25,-32,3,-19
COc1ccccc1/C=C\C=N\n1c(-c2ccc(Cl)cc2)n[nH]c1=S,-1,nt,nt,nt,nt,nt
CCOc1ccccc1-n1nnnc1SCC(=O)NC(=O)NCc1ccco1,-3,49,62*,77*[fluorescence artefact?],5,1
SMILES,MRP1 act,ERa coact pot,ERb SRC1 inh,ERa coact inh,Smad3 inh,MRP resist rev
Cc1cccc(OCc2nc(-c3nonc3N)no2)c1C,5.2*,160,-3,8,8,-18
COc1ccc(CCNC(=O)Cn2nnc(-c3cccc(OC)c3OC)n2)cc1OC,-3,101,10,-3,-23,16
COc1ccccc1NC(=O)c1ccccc1NC(=O)c1cc(Cl)ccc1NC(=O)c1ccco1,-3,64,41,74*,2,-2
O=C(O)C(Cl)(c1ccccc1)c1ccccc1,nt,nt,nt,nt,-8,nt
CCCOC(=S)NC(=O)c1sc2ccccc2c1Cl,5.7*,nt,nt,nt,nt,nt
CN(C)c1ccc(NC(=O)CN2C(=O)CC(c3ccccc3)=Nc3ccccc32)cc1,-1,38,66*[fluorescence artefact?],93*[fluorescence artefact?],5,nt
COc1ccc(N2Cc3cccc(C(=O)NC(C)CCc4ccco4)c3C2=O)cc1 (centres undefined),-1,98,49,69*[fluorescence artefact?],5,5
c1cncc(-c2nc3ccccc3o2)c1,-2,99,12,-3,10,13
CCOC(=O)N1CCC(NC(=O)c2cnn3c(C(F)(F)F)cc(-c4cccc(OC)c4)nc23)CC1,nt,183,51*[fluorescence artefact?],72*[fluorescence artefact?],23,-3
C#CCOCCCC(=O)O,nt,nt,nt,nt,36,nt
CCC1(C)NC(=O)N(CC(=O)Nc2sc3c(c2C(=O)OC)CCCCC3)C1=O (centres undefined),0,nt,nt,nt,nt,nt
COc1ccc(NS(=O)(=O)c2ccc(N3CCCC3)c(NC(=S)Nc3cccc(S(=O)(=O)N(C)C)c3)c2)cc1,-4,nt,nt,nt,nt,nt
CCC1(C)Cc2c(sc3nnn(CC(=O)Nc4ccc(C)cc4)c(=O)c23)CO1 (centres undefined),9.7*,nt,nt,nt,nt,nt
Cc1ccsc1/C=C1\Oc2cc(OCC(=O)c3ccccc3)ccc2C1=O,1,nt,nt,nt,nt,nt
Cc1occc1-c1nnc(SCC(=O)N(C)CCC#N)n1N,-1,108,-14,-7,-4,9
O=C(O)c1ccccc1C(=O)N1CCN(c2cccc(Cl)c2)CC1,-2,120,-6,-4,-4,-11
CCc1nc(N)nc(N)c1-c1ccc(Cl)cc1,-1,246*,9,2,0,-20
COc1ccc(C[N+](C)(C)N)cc1OC,nt,nt,nt,nt,-2,nt
Cc1nc(N2CCN(S(=O)(=O)c3ccc(F)cc3)CC2)c2c(C)c(C)sc2n1,nt,111,-1,5,1,-2
O=C(/C=C/c1c[nH]c2ccccc12)c1cccc2ccccc12,-4,nt,nt,nt,nt,nt
CCc1ccccc1NS(=O)(=O)c1ccc(SC)cc1,-5,36,3,66*[fluorescence artefact?],-2,0
C[C@@H]1Oc2ccc(C(=O)C[C@@H](C(=O)O)c3ccc4c(c3)OCO4)cc2O1,nt,nt,nt,nt,-5,nt
Nc1ccc(-n2c(N)c(C(=O)NCc3ccc4c(c3)OCO4)c3nc4ccccc4nc32)cc1,nt,15,33,79*[fluorescence artefact?],4,-24
Cc1ccc(SCc2cc(=O)[nH]c(/N=C(\N)Nc3ccccc3Sc3ccccc3)n2)cc1,-6,nt,nt,nt,nt,nt
COc1ccc(C(=O)/C=C/c2ccc(OC)c(Cn3nnc4ccccc43)c2)cc1,-6,nt,nt,nt,nt,nt
SMILES,MRP1 act,ERa coact pot,ERb SRC1 inh,ERa coact inh,Smad3 inh,MRP resist rev
CCOC(=O)CCNCC1COc2ccccc2O1 (centres undefined),0,87,4,3,-7,nt
CCc1nnc(NC(=O)CSc2nc3c(cc2C#N)CCCC3)s1,-3,510*[fluorescence artefact?],-10,-20,-127,-5
O=C(NCc1ccc2c(c1)OCO2)c1cc2c(s1)CSC2,-1,74,31,27,-14,19
COc1cc(NC(=O)c2cccs2)c(C(=O)OCC(=O)NC(=O)NCc2ccccc2)cc1OC,2,344*,1,39,-418,-2
C=CCc1c(C)nc(-c2ccccc2)nc1Nc1ccccc1O,-2,nt,nt,nt,nt,nt
C/C(CCc1ccc2c(c1)OCO2)=N\N=C(/N)SC1CC(=O)N(c2ccccc2F)C1=O (centres undefined),-2,nt,nt,nt,nt,nt

# Compound activity as filed in PubChem.
